Results filed as inconclusive are left out. Entries that show only a call come without a potency. Active and inactive are the calls of the source. Calls come from the whole dose curve; as a rule, active = well fitted cell-killing curve with a large enough effect in the repeat runs; inconclusive = weak or mixed curves, or effect the other way; inactive = flat fitted curve, though single readings scatter.
Key:
[1] = cAMP Responsive Elements (CRE) small molecule antagonists, cell-based qHTS assay: qHTS cell viability counter screen (AID 2060913); note: nearly all actives have a fitted effect of over 40% in size
Method in brief: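 HEK293T CRE-bla, 2,000 cells/well, 18 h preincubation; cpd in DMSO + NKH477 0.25 uM final, 3 h 37 C/5% CO2; LiveBLAzer 2 h RT, then CellTiter-Glo 30 min RT, luminescence.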

[2] = cAMP Responsive Elements (CRE) small molecule agonists, cell-based qHTS assay: qHTS cell viability counter screen (AID 2060914);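 note: viability read after 3 h of compound exposure; nearly all actives have a fitted effect of over 50% in size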
Method in brief: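 CRE-bla HEK293T cells in 10% dialyzed FBS medium were exposed to compounds for 3 h at 37C after 18 h plating. CellTiter-Glo was then added in the same wells, and luminescence was read after 30 min at room temperature.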
Potency is the fitted concentration of half-maximal effect.

Question: Which Potency [1] does the source give for `CC(=O)Nc1ccc2c(c1)Cc1ccccc1-2` here?
Answer: The Potency was “inactive”.

Question: What about the Potency [2] of the same molecule?
Answer: Its Potency is “inactive”.

Question: Which results are given for `CC(O)CN(CC(C)O)CC(C)O` (centres undefined)?
Answer: Potency [1]: inactive; Potency [2]: inactive

Question: For `Cc1ccc([N+](=O)[O-])[c]2c1[O][Hg]2`, which Potency [1] is on record?
Answer: Its Potency is 11.9 µM (active).

Question: And the Potency [2]?
Answer: The Potency was 18.8 µM (active).

Question: Which Potency [1] does the source give for `Nc1ccc(Cl)cc1C(=O)c1ccccc1F` here?
Answer: The Potency was “inactive”.

Question: And the Potency [2]?
Answer: The Potency was “inactive”.

Question: What does the source list for `c1ccc2c(c1)cc1ccc3cccc4ccc2c1c34`?
Answer: Potency [1]: inactive; Potency [2]: inactive

Question: For `CCOP(=S)(OCC)Oc1ccc2c(C)c(Cl)c(=O)oc2c1`, which Potency [1] is on record?
Answer: The Potency was “inactive”.

Question: And the Potency [2]?
Answer: Its Potency is “inactive”.

Question: For `CCOc1nc(C(Cl)(Cl)Cl)ns1`, which Potency [1] is on record?
Answer: Its Potency is “inactive”.

Question: What about the Potency [2] of the same molecule?
Answer: Its Potency is “inactive”.

Question: Which Potency [1] does the source give for `CC(Cl)C(=O)O` (centres undefined) here?
Answer: Its Potency is “inactive”.

Question: What about the Potency [2] of the same molecule?
Answer: Its Potency is “inactive”.

Question: For `O=S(=O)(Oc1ccc(Cl)cc1)c1ccc(Cl)cc1`, which Potency [1] is on record?
Answer: The Potency was “inactive”.

Question: What about the Potency [2] of the same molecule?
Answer: Its Potency is “inactive”.

Question: Which Potency [1] does the source give for `CCC1COC(Cn2cncn2)(c2ccc(Cl)cc2Cl)O1` (centres undefined) here?
Answer: The Potency was “inactive”.

Question: And the Potency [2]?
Answer: Its Potency is “inactive”.

Question: Which Potency [1] does the source give for `CCOP(=O)(SC(C)CC)N1CCSC1=O` (centres undefined) here?
Answer: Its Potency is “inactive”.

Question: And the Potency [2]?
Answer: Its Potency is “inactive”.

Question: For `ClC(Cl)(Cl)C(Cl)(Cl)Cl`, which Potency [1] is on record?
Answer: The Potency was “inactive”.

Question: And the Potency [2]?
Answer: Its Potency is “inactive”.

Question: With `CC(C)NCC(O)c1ccccc1Cl` (centres undefined) as the molecule, how does the Potency [1] read?
Answer: Its Potency is “inactive”.

Question: And the Potency [2]?
Answer: The Potency was “inactive”.

Question: With `COc1ccc2c(c1OC)C(=O)O[C@H]2[C@@H]1c2cc3c(cc2CCN1C)OCO3` as the molecule, how does the Potency [1] read?
Answer: Its Potency is “inactive”.

Question: And the Potency [2]?
Answer: The Potency was “inactive”.

Question: Which results are given for `NCC1(CC(=O)O)CCCCC1`?
Answer: Potency [1]: inactive; Potency [2]: inactive

Question: Which Potency [1] does the source give for `CCN(CC)C(=S)S` here?
Answer: Its Potency is “inactive”.

Question: What about the Potency [2] of the same molecule?
Answer: The Potency was “inactive”.

Question: With `CCCCCCI` as the molecule, how does the Potency [1] read?
Answer: The Potency was “inactive”.

Question: And the Potency [2]?
Answer: The Potency was “inactive”.

Question: With `CC[N+]1(C)CCCC1` as the molecule, how does the Potency [1] read?
Answer: The Potency was “inactive”.

Question: And the Potency [2]?
Answer: Its Potency is “inactive”.

Question: With `ClCC(Cl)(Cl)Cl` as the molecule, how does the Potency [1] read?
Answer: The Potency was “inactive”.

Question: And the Potency [2]?
Answer: Its Potency is “inactive”.

Question: Which results are given for `CC(c1ccc(O)cc1)c1ccc(O)cc1`?
Answer: Potency [1]: inactive; Potency [2]: inactive

Question: With `O=C(O)c1cc(I)cc(I)c1I` as the molecule, how does the Potency [1] read?
Answer: Its Potency is “inactive”.

Question: And the Potency [2]?
Answer: The Potency was “inactive”.

Question: What does the source list for `C#CCOS(=O)OC1CCCCC1Oc1ccc(C(C)(C)C)cc1` (centres undefined)?
Answer: Potency [1]: inactive; Potency [2]: inactive

Question: What does the source list for `CCCCCCCCCCCCCCC(Br)C(=O)O` (centres undefined)?
Answer: Potency [1]: inactive; Potency [2]: inactive

Question: With `NC(=O)CF` as the molecule, how does the Potency [1] read?
Answer: The Potency was “inactive”.

Question: And the Potency [2]?
Answer: Its Potency is “inactive”.

Question: With `CNC(=O)O/N=C/C(C)(C)S(C)(=O)=O` as the molecule, how does the Potency [1] read?
Answer: Its Potency is “inactive”.

Question: And the Potency [2]?
Answer: Its Potency is “inactive”.

Question: For `Cc1cc(-c2ccc(N)c(C)c2)ccc1N`, which Potency [1] is on record?
Answer: Its Potency is “inactive”.

Question: What about the Potency [2] of the same molecule?
Answer: Its Potency is “inactive”.

Question: Which results are given for `CCN(C(C)=O)c1cccc(-c2ccnc3c(C#N)cnn23)c1`?
Answer: Potency [1]: inactive; Potency [2]: inactive

Question: Which results are given for `O=C(NCNC(=O)NC1C(=O)NC(=O)N1CO)NC1C(=O)NC(=O)N1CO` (centres undefined)?
Answer: Potency [1]: inactive; Potency [2]: inactive

Question: Which results are given for `CC1CCCCC1NC(=O)Nc1ccccc1` (centres undefined)?
Answer: Potency [1]: inactive; Potency [2]: inactive

Question: For `N#CCc1ccccc1`, which Potency [1] is on record?
Answer: Its Potency is “inactive”.

Question: And the Potency [2]?
Answer: Its Potency is “inactive”.

Question: Which results are given for `Oc1ccc(C(=C(Cl)Cl)c2ccc(O)cc2)cc1`?
Answer: Potency [1]: inactive; Potency [2]: inactive

Question: With `NNC(N)=O` as the molecule, how does the Potency [1] read?
Answer: The Potency was “inactive”.

Question: And the Potency [2]?
Answer: Its Potency is “inactive”.

Question: What does the source list for `CC(c1ccc(O)cc1)(c1ccc(O)cc1)c1ccc(O)cc1`?
Answer: Potency [1]: inactive; Potency [2]: inactive

Question: What does the source list for `Cc1cc(C(F)(C(F)(F)F)C(F)(F)F)ccc1NC(=O)c1cccc(I)c1C(=O)NC(C)(C)CS(C)(=O)=O`?
Answer: Potency [1]: inactive; Potency [2]: inactive

Question: With `O=C(O)C(Cl)(Cl)Cl` as the molecule, how does the Potency [1] read?
Answer: The Potency was “inactive”.

Question: And the Potency [2]?
Answer: The Potency was “inactive”.

Question: Which results are given for `O=C(Oc1ccc(Br)cc1)N1CCN2CCC1CC2`?
Answer: Potency [1]: inactive; Potency [2]: inactive

Question: Which Potency [1] does the source give for `CCOCn1c(-c2ccc(Cl)cc2)c(C#N)c(Br)c1C(F)(F)F` here?
Answer: Its Potency is “inactive”.

Question: What about the Potency [2] of the same molecule?
Answer: Its Potency is “inactive”.

Question: With `Clc1ccc(C(Cl)(Cl)Cl)c(Cl)c1` as the molecule, how does the Potency [1] read?
Answer: The Potency was “inactive”.

Question: What about the Potency [2] of the same molecule?
Answer: The Potency was “inactive”.

Question: For `CCOP(=S)(OCC)Oc1cc(C)nc(C(C)C)n1`, which Potency [1] is on record?
Answer: The Potency was “inactive”.

Question: What about the Potency [2] of the same molecule?
Answer: The Potency was “inactive”.

Question: For `Oc1ccccc1Cl`, which Potency [1] is on record?
Answer: Its Potency is “inactive”.

Question: What about the Potency [2] of the same molecule?
Answer: Its Potency is “inactive”.

Question: With `CCOP(=S)(OCC)OP(=S)(OCC)OCC` as the molecule, how does the Potency [1] read?
Answer: Its Potency is “inactive”.

Question: And the Potency [2]?
Answer: The Potency was “inactive”.

Question: With `CNC(=O)Oc1cc(C)cc(C(C)C)c1` as the molecule, how does the Potency [1] read?
Answer: The Potency was “inactive”.

Question: And the Potency [2]?
Answer: The Potency was “inactive”.

Question: What does the source list for `CCOP(=S)(OCC)SCSCC`?
Answer: Potency [1]: inactive; Potency [2]: inactive

Question: Which results are given for `CC[N+]1(CC)CCC(OC(=O)C(O)(c2ccccc2)c2ccccc2)C1` (centres undefined)?
Answer: Potency [1]: inactive; Potency [2]: inactive

Question: Which Potency [1] does the source give for `CNC(=O)Oc1cccc2c1OC(C)(C)C2` here?
Answer: The Potency was “inactive”.

Question: What about the Potency [2] of the same molecule?
Answer: The Potency was “inactive”.

Question: Which Potency [1] does the source give for `Cc1cc(C)c(C2=C(OC(=O)CC(C)(C)C)C3(CCCC3)OC2=O)c(C)c1` here?
Answer: Its Potency is “inactive”.

Question: What about the Potency [2] of the same molecule?
Answer: Its Potency is “inactive”.

Question: For `COc1cc(C[C@@H](C)N)c(OC)cc1Br`, which Potency [1] is on record?
Answer: The Potency was “inactive”.

Question: And the Potency [2]?
Answer: The Potency was “inactive”.

Question: For `ClCc1ccccc1CCl`, which Potency [1] is on record?
Answer: The Potency was “inactive”.

Question: What about the Potency [2] of the same molecule?
Answer: The Potency was “inactive”.

Question: Which Potency [1] does the source give for `Cc1ccc2cc3c(ccc4ccccc43)c3c2c1CC3` here?
Answer: Its Potency is “inactive”.

Question: And the Potency [2]?
Answer: The Potency was “inactive”.

Question: With `O=C(O)c1ccc2[nH]cc(CCCCN3CC=C(c4ccccc4)CC3)c2c1` as the molecule, how does the Potency [1] read?
Answer: Its Potency is “inactive”.

Question: What about the Potency [2] of the same molecule?
Answer: Its Potency is “inactive”.

Question: What does the source list for `CC1=C(C(=O)Nc2ccccc2)S(=O)(=O)CCO1`?
Answer: Potency [1]: inactive; Potency [2]: inactive

Question: Which Potency [1] does the source give for `C=CCCC#N` here?
Answer: Its Potency is “inactive”.

Question: What about the Potency [2] of the same molecule?
Answer: Its Potency is “inactive”.

Question: Which results are given for `CCCCCCCCCc1ccc(O)cc1`?
Answer: Potency [1]: inactive; Potency [2]: inactive

Question: With `O=C(NC(=O)c1c(F)cccc1F)Nc1cc(Cl)c(Oc2ncc(C(F)(F)F)cc2Cl)c(Cl)c1` as the molecule, how does the Potency [1] read?
Answer: Its Potency is “inactive”.

Question: What about the Potency [2] of the same molecule?
Answer: Its Potency is “inactive”.

Question: Which results are given for `CCS(=O)(=O)c1cccnc1S(=O)(=O)NC(=O)Nc1nc(OC)cc(OC)n1`?
Answer: Potency [1]: inactive; Potency [2]: inactive

Question: For `N#Cc1cc([N+](=O)[O-])ccc1N`, which Potency [1] is on record?
Answer: Its Potency is “inactive”.

Question: What about the Potency [2] of the same molecule?
Answer: Its Potency is “inactive”.

Question: What does the source list for `NNC(N)=S`?
Answer: Potency [1]: inactive; Potency [2]: inactive

Reference: PubChem BioAssay (Tox21)
